# Results reported in PubChem BioAssay AID1948 (National Center for Advancing Translational Sciences (NCATS), 2009).
# About 20 (0.02%) of roughly 110,000 compounds were called active. Entries that show only a call come without a potency. About 2% were inconclusive and are not listed. Calls follow the shape of the dose curve; as a rule, active = well fitted activation curve with a large enough effect; inconclusive = small, poorly fitted or top-dose-only effect; inactive = no such curve, though single readings can be large or run the other way. For the sample, actives were picked, then their nearest neighbours and some compounds at random.
# Experiment: qHTS Assay for Compounds that Induce Erasure of Genomic Imprints
# Settings: mouse ES Peg3-LacZ reporter, beta-gal luminescence, 40 h; series mostly up to 10.9 µM
# Excerpt: qHTS Assay for Compounds that Induce Erasure of Genomic Imprints NIH Chemical Genomics Center [NCGC] NIH Molecular Libraries Screening Centers Network [MLSCN] Assay Submitter (PI): JEFFRIES, SEAN, NCGC, University of Cambridge NCGC Peg3 Imprinting Assay Overview Genomic imprinting is the epigenetic process whereby genes are expressed in a parent of origin fashion. […] Unlike some forms of epigenetic silencing that can be overcome by overexpression of transcription factors, genomic imprinting stably represses the expression of one allele despite potentially high levels of expression from the other allele. […] During mouse embryonic day 11.5 imprints are erased in PGCs so that sex specific imprints can be reestablished during gametogenesis. Embryonic germ (EG) cells can be derived from developing PGCs at embryonic day 11.5 and these cells often lack genomic imprints. […] Embryonic stem (ES) cells are a cell type similar to EG cells in phenotype and transcriptional profile, yet ES cells maintain genomic imprints. This similarity between ES and EG cells prompted us to use ES cells to look for factors which could induce imprint erasure. To investigate the stability of genomic imprinting, ES cells were derived from mice with an insertion of a LacZ-Neomycin reporter construct in the Peg3 locus. Peg3 is an imprinted locus where gene expression is restricted to the paternal allele. […] Using LacZ expression we are able to monitor the state of the Peg3 imprint. In order to dissect the mechanisms involved in imprint erasure using a forward chemical genetics approach we developed a cell based phenotype assay using an endogenous silence imprinted locus. This assay utilizes maternally inherited Peg3LacZ-Neo ES cells by monitoring the LacZ expression from the normally silent Peg3 allele. To facilitate screening, high-density feeder-free ES cell culture has been optimized so that ES cells can be grown in 1536 for over four days without feeding or washes. The assay uses a luminescence based read out for LacZ activity and is a homogenous assay optimal for HTS.
# NCGC Peg3 Imprinting Assay Protocol Summary ES cell lines were derived from blastocysts taken from Peg3LacZ-Neo x129 matings. Lines were sexed and genotyped for the Peg3LacZ-Neo allele. Female cells carrying the reporter allele were used in this study. Cells were derived on a layer of mouse embryonic fibroblasts and passaged multiple times before switching to feeder free culture. Cells were maintained feeder free on gelatin coated dishes in DMEM/F12 media supplemented with 15% FBS, 2mM L-glutamine, 100 units/ml penicillin, 100ug/ml streptomycin, 0.1mM MEM nonessential amino acids, 1mM sodium pyruvate, 0.1% sodium bicarbonate, 0.1mM 2-Mercaptoethanol, and 400 units/ml leukemia inhibitory factor (LIF) at 37C with 5% CO2. The assay was performed in 1536-well format. A single luminescence read was taken at the end of the assay and the data was normalized by plate to internal negative controls. Maximum efficacy and AC50 values were calculated from dose-response data using the standard Hill equation. 1536 well plates were filled with 0.5ul of 0.1% gelatin per well, spun down and incubated for at least 30 min at 37C. The ES cells were then trypsini Peg3 1536-well assay protocol: (1)Plate 0.5ul/well 0.1% gelatin in white tissue culture treated 1536-well plates, spin and incubate at 37C for at least 30 min. (2)Add 5ul/well (300 cells) of ES cell suspension from freshly trypsinized cells and incubate at 37C, 5% CO2 for 40 hours. (3)Add 5ul/well of freshly prepared BetaGlo solution and incubate at room temperature for 5 minutes. (4)Read luminescence on the ViewLux plate reader. Keywords Genomic Imprinting, Germ Cells, Embryonic Stem Cell, DNA Methylation, Peg3, qHTS, NIH roadmap, NCGC
row,SMILES,Potency
1,CC(=O)Nc1cccc(NC(=O)CSc2nccn2Cc2ccc3c(c2)OCO3)c1,inactive
2,CCOC(=O)c1ccc(NC(=O)Cn2c(=O)n(-c3ccc(C)cc3)c(=O)c3c2cnn3C)cc1,inactive
3,CCOc1ccc(N(CC)S(=O)(=O)N2CCCC(C(=O)Nc3ccc(C(C)=O)cc3)C2)cc1 (stereo not drawn),inactive
4,COc1ccc(S(=O)(=O)NCCSc2nnnn2-c2ccccc2)cc1,inactive
5,CCc1ccc(S(=O)(=O)Nc2cc3c(C(=O)OCc4ccccc4)c(C)oc3c3ccccc23)cc1,inactive
6,CCC(Sc1nc2n[nH]c(C)c2c(=N)n1-c1ccccc1Cl)C(=O)N(CC)CC (stereo not drawn),inactive
7,CC(=O)OC1=C(C(C)=O)N(Cc2ccccc2)S(=O)(=O)c2ccccc21,inactive
8,Cc1cc(C)cc(Nc2ncnc3onc(-c4ccc(F)cc4)c23)c1,inactive
9,CCOc1ccc(CNC(=O)c2cc(=O)[nH]c3ccc(S(=O)(=O)N4CCCCC4)cc23)cc1,inactive
10,CCc1nn(CC(=O)NCC(C)c2ccccc2)c(=O)c2cc3occc3n12 (stereo not drawn),inactive
11,CCCC(=O)Nc1cc2nn(-c3ccccc3)nc2cc1C,inactive
12,CCN1CCc2nc3sc(C(=O)Nc4ccccc4OC(F)(F)F)c(N)c3cc2C1,inactive
13,COc1ccc(-c2nc3ccccc3o2)cc1NC(=O)c1cc([N+](=O)[O-])ccc1N1CCOCC1,inactive
14,COC(=O)c1cnc(N2CCN(c3ccccc3OC)CC2)c2ccccc12,inactive
15,OC[C@H]1O[C@@H](n2cnc3c(NC4CCCC4)ncnc32)[C@H](O)[C@H]1O,inactive
16,CC1=C(C(=O)Nc2ccccc2Cl)C(c2cccs2)n2ncnc2N1 (stereo not drawn),inactive
17,COc1ccccc1CNCc1ccc(C(=O)O)s1,inactive
18,Cc1ccccc1NC(=O)Cn1c(=O)n(CC2CCC(C(=O)NCCc3ccccc3)CC2)c(=O)c2ccccc21 (stereo not drawn),inactive
19,CC1CCC(N2CC(=O)N(CCC3=CCCCC3)C(c3ccc(F)cc3)C2=O)CC1 (stereo not drawn),inactive
20,CCOC(=O)c1ccc(NC(=O)CC2C(=O)N(c3ccccc3)C(=O)N2Cc2cccs2)cc1 (stereo not drawn),inactive
21,Cc1c(C(=O)NCc2ccccc2Br)oc2ccc3c(c12)C(=O)CC(C)(C)O3,inactive
22,CCCCCn1c(CCCNC(=O)c2ccccc2OC)nc2ccccc21,inactive

row,SMILES,Potency
1,Fc1ccccc1Oc1ncnc2c1oc1ccccc12,inactive
2,Cc1nn(-c2ccc(F)cc2)c(-n2cccc2)c1C(=O)N1CCN(c2ccccc2)CC1,inactive
3,O=C(Nc1c(C(=O)N2CCN(c3ccc(F)cc3)CC2)oc2ccccc12)c1ccco1,inactive
4,CCOC(=O)c1c(N)n(-c2cccc(C)c2C)c2nc3ccccc3nc12,inactive
5,CCOc1ccc(CCNC(=O)C2=C(C)C(=O)OC23CCC(C)CC3)cc1OCC (stereo not drawn),inactive
6,CCOc1ccc(C2C(=O)N(C3CCCCC3)CC(=O)N2CCC2=CCCCC2)cc1OC (stereo not drawn),inactive
7,CCSc1nnc(NC(=O)c2cc(=O)c3cc(C)c(C)cc3o2)s1,inactive
8,Cc1cc(NS(=O)(=O)c2ccc3oc(=O)c4ncn(C)c4c3c2)ccc1Br,inactive
9,Cn1c(=O)c2c(nc(SCC(=O)Nc3ccc(F)cc3)n2Cc2ccccc2)n(C)c1=O,inactive
10,COc1ccc(CNc2nc(-c3ccc(Cl)cc3)nn2C(=O)c2ccccc2)cc1,inactive
11,CN(Cc1ccccc1)S(=O)(=O)c1ccc(F)c(C(=O)Nc2cccc(Cl)c2Cl)c1,inactive
12,COc1ccccc1CNC(=O)c1ccc(CS(=O)c2ccccc2Cl)o1 (stereo not drawn),inactive
13,Cc1ccc(SCC(=O)Nc2ccc3oc(-c4ccccc4C)nc3c2)cc1,inactive
14,CCOc1ccc(NC(=O)c2cc(S(=O)(=O)N3CCCC3)c[nH]2)cc1,inactive
15,COc1ccc(N(CC(=O)NCCc2ccc(Cl)cc2)S(=O)(=O)c2c(C)nn(C)c2C)cc1,inactive
16,Cc1csc2nc(COC(=O)c3ccc(NC(=O)COc4ccccc4F)cc3)cc(=O)n12,inactive
17,CC1CCN(S(=O)(=O)c2ccc3c(ccn3CCC(=O)NCc3ccc(N(C)C)cc3)c2)CC1,inactive
18,CN(C)S(=O)(=O)c1ccc(C(=O)N(Cc2cccnc2)c2nc3c(F)cc(F)cc3s2)cc1,inactive
19,CCOc1ccc(NC(=O)c2cn(C3CCCCC3)c(=O)c3c2c2ccccc2n3C)cc1,inactive
20,CC(Sc1oc(-c2ccco2)nc1S(=O)(=O)c1ccc(Br)cc1)c1ccccc1 (stereo not drawn),inactive
21,O=c1cc(COc2cccc(C(F)(F)F)c2)nc2sc3c(n12)CCCC3,inactive
